# How the values were obtained:
# Experiment in all cases: DAPPL (digital affinity profiling via proximity ligation, sequencing); 10 mM Tris-HCl pH 7.5, 50 mM NaCl, 1 mM DTT, 4% glycerol, room temperature, 30 min; GST-TFs on glutathione beads, 16-mer random dsDNA library, 0.1% formaldehyde crosslink after washing; high values mean tight binding
# FLI1 = molecular target: T1, FLI1 (Homo sapiens, UniProt Q01543 1-452); details: protein: recombinant; tags: N-terminal GST; dsDNA, one strand shown
# T1 sequence: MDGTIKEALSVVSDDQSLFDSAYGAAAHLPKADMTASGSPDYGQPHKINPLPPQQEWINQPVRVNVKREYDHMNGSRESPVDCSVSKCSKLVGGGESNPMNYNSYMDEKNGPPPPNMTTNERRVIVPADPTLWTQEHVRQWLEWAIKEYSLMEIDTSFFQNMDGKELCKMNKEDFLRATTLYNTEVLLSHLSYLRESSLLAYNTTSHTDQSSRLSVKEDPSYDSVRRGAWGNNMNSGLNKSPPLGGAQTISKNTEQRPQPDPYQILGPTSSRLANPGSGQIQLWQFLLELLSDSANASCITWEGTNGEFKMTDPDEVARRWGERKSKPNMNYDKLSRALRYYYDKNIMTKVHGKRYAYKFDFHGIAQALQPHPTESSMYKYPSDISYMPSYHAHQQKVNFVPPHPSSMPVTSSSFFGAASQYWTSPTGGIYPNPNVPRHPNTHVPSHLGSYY
# Summary of the method: (§1)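 Yeast served to express human transcription factors as GST fusions, which were then captured on glutathione beads and labelled with DNA barcodes. Pooled with a tag-only sample, they were incubated with 200 nmole of a 16-mer random double-stranded DNA library for 30 min at room temperature in Tris/NaCl/DTT/glycerol buffer, washed, crosslinked with 0.1% formaldehyde, ligated by proximity, amplified by PCR and sequenced. Dividing each hexamer's read frequency for a factor by its frequency for the tag-only sample gives the binding signal.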
# ELK1 = molecular target: T2, ELK1 (Homo sapiens, UniProt P19419 1-428); details: protein: recombinant; tags: N-terminal GST; dsDNA, one strand shown
# T2 sequence: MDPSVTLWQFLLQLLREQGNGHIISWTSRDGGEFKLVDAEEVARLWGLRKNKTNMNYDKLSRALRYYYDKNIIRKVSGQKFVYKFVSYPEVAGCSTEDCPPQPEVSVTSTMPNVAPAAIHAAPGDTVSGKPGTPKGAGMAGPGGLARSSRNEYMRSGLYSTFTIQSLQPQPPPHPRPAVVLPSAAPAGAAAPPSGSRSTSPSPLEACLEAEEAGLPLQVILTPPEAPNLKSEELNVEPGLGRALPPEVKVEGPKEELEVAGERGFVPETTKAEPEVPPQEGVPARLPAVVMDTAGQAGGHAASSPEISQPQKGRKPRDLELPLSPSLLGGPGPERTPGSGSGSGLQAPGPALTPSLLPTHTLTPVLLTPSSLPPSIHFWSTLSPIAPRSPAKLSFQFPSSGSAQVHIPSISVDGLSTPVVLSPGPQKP
# Summary of the method: as §1
# GABPA = molecular target: T3, GABPA (Homo sapiens, UniProt Q06546 1-454); details: protein: recombinant; tags: N-terminal GST; dsDNA, one strand shown
# T3 sequence: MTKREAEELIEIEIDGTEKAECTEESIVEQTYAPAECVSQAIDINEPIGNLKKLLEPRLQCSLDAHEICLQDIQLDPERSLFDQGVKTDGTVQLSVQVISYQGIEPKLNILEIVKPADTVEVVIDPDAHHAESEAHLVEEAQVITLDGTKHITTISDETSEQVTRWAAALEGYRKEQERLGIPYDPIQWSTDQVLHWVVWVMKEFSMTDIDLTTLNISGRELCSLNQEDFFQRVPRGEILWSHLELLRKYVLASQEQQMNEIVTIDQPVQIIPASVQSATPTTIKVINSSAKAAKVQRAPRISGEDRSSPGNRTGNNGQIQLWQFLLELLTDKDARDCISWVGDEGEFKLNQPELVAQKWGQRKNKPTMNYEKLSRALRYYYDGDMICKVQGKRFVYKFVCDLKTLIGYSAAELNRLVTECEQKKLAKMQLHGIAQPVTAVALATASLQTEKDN
# Summary of the method: as §1
# ERG = molecular target: T4, ERG (Homo sapiens, UniProt P11308 1-479); details: protein: recombinant; tags: N-terminal GST; dsDNA, one strand shown
# T4 sequence: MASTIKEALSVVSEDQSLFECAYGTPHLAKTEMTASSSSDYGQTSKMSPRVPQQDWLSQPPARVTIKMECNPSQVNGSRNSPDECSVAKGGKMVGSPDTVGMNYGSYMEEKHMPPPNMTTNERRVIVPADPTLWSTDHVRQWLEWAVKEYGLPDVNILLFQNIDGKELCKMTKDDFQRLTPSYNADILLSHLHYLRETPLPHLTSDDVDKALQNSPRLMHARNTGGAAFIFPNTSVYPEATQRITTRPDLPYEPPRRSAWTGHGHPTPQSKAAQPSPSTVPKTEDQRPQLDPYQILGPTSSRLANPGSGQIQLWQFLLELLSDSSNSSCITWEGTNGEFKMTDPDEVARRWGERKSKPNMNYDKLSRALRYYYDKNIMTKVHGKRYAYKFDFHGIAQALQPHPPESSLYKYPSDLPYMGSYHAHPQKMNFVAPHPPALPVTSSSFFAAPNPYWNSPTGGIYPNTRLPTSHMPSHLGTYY
# Summary of the method: as §1
# ELF1 = ELF1 (Homo sapiens, UniProt P32519 1-619); details: protein: recombinant; tags: N-terminal GST; dsDNA, one strand shown
# Chain of ELF1 (P32519 whole entry): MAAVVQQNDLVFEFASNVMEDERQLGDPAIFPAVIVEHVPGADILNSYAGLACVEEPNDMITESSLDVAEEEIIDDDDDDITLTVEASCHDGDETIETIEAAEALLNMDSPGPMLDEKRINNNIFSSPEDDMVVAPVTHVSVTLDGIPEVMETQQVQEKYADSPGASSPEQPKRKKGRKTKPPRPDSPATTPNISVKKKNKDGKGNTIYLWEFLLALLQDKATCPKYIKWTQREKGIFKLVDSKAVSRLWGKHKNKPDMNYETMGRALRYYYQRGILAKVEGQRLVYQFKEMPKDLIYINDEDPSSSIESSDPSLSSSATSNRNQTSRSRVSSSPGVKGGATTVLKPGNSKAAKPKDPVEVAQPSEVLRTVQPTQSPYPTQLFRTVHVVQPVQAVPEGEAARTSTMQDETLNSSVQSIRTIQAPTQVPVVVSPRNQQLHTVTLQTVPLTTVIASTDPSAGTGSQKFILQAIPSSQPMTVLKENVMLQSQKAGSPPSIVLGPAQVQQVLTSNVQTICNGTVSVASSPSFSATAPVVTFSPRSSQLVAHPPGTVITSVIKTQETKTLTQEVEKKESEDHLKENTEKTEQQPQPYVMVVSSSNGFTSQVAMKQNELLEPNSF
# Summary of the method: as §1
# EHF = molecular target: T5, EHF (Homo sapiens, UniProt Q9NZC4 1-300); details: protein: recombinant; tags: N-terminal GST; dsDNA, one strand shown
# T5 sequence: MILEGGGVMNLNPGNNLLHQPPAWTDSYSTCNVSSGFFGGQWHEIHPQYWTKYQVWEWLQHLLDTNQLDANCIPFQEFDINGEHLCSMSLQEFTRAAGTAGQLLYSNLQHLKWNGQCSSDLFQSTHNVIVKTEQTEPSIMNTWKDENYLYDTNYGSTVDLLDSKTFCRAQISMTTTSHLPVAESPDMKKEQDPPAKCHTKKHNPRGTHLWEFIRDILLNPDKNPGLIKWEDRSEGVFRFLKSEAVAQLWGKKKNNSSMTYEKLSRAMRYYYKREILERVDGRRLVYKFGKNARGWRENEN
# Summary of the method: as §1
# SPI1 = SPI1 (Homo sapiens, UniProt P17947 1-270); details: protein: recombinant; tags: N-terminal GST; dsDNA, one strand shown
# Summary of the method: as §1
# SPIB = SPIB (Homo sapiens, UniProt Q01892 1-262); details: protein: recombinant; tags: N-terminal GST; dsDNA, one strand shown
# Chain of SPIB (Q01892 whole entry): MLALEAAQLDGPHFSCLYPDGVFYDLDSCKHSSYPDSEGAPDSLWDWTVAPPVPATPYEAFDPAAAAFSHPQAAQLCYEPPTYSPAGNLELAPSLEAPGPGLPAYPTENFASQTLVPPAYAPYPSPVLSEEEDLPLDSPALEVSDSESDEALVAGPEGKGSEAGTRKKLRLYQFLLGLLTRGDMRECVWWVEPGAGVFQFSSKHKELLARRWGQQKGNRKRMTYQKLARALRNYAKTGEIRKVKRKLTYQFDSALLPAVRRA
# Summary of the method: as §1
# ELK3 = molecular target: T6, ELK3 (Homo sapiens, UniProt P41970 1-407); details: protein: recombinant; tags: N-terminal GST; dsDNA, one strand shown
# T6 sequence: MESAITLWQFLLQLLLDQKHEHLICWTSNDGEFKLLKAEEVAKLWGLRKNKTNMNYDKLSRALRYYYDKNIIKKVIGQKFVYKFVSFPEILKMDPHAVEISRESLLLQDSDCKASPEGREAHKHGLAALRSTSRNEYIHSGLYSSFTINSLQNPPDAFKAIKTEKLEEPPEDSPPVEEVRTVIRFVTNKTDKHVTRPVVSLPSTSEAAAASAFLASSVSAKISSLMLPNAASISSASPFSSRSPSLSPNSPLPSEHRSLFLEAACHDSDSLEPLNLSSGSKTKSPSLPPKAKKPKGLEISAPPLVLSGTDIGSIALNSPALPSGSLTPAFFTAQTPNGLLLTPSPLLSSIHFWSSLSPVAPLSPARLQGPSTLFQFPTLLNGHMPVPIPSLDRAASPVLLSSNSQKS
# Summary of the method: as §1
# FEV = molecular target: T7, FEV (Homo sapiens, UniProt Q99581 1-238); details: protein: recombinant; tags: N-terminal GST; dsDNA, one strand shown
# T7 sequence: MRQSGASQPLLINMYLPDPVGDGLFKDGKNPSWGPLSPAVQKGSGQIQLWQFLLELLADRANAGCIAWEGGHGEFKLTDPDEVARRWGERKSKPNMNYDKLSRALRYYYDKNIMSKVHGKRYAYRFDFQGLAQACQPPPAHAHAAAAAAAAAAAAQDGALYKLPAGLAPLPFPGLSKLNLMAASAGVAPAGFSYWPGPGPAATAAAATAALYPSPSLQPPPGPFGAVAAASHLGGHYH
# Summary of the method: as §1
# ETV5 = ETV5 (Homo sapiens, UniProt P41161 1-510); details: protein: recombinant; tags: N-terminal GST; dsDNA, one strand shown
# Chain of ETV5 (P41161 whole entry): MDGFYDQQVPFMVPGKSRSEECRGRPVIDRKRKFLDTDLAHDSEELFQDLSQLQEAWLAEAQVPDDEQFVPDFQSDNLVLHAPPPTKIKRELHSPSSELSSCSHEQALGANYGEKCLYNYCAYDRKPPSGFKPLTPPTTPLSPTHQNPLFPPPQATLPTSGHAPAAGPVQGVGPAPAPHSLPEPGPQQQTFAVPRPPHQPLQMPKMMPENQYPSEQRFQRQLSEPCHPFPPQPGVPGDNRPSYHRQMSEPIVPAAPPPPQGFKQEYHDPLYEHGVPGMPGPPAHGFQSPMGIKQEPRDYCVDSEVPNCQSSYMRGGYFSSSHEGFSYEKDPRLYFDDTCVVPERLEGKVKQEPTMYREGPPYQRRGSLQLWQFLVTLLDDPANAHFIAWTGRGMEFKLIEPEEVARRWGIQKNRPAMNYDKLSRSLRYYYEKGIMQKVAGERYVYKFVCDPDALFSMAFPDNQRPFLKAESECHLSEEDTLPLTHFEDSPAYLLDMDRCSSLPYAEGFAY
# Summary of the method: as §1
# HSF1 = HSF1 (Homo sapiens, UniProt Q00613 1-529); details: protein: recombinant; tags: N-terminal GST; chain copies: 3; dsDNA, one strand shown
# Chain of HSF1 (Q00613 whole entry): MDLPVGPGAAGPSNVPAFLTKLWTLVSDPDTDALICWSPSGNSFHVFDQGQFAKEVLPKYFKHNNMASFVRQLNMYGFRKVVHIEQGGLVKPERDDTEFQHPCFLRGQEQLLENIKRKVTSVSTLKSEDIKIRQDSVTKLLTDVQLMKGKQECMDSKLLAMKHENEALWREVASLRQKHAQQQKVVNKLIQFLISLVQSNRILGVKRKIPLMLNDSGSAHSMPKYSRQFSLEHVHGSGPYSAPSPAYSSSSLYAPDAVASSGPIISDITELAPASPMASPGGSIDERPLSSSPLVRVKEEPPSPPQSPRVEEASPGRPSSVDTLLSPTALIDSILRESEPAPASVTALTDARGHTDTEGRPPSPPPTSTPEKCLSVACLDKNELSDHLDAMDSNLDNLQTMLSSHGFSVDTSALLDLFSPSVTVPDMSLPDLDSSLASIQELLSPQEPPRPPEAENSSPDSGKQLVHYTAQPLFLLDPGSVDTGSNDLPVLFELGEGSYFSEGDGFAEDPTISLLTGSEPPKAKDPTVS
# Summary of the method: as §1
# SPIC = molecular target: T8, SPIC (Homo sapiens, UniProt Q8N5J4 1-248); details: protein: recombinant; tags: N-terminal GST; dsDNA, one strand shown
# T8 sequence: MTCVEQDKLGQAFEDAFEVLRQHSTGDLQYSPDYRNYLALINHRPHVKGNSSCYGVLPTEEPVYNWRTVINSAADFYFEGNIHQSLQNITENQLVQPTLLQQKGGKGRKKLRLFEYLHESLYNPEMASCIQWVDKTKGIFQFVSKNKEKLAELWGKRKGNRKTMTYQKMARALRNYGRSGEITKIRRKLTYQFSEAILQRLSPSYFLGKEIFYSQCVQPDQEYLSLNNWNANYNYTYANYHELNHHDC
# Summary of the method: as §1
# ELF4 = ELF4 (Homo sapiens, UniProt Q99607 1-663); details: protein: recombinant; tags: N-terminal GST; dsDNA, one strand shown
# Chain of ELF4 (Q99607 whole entry): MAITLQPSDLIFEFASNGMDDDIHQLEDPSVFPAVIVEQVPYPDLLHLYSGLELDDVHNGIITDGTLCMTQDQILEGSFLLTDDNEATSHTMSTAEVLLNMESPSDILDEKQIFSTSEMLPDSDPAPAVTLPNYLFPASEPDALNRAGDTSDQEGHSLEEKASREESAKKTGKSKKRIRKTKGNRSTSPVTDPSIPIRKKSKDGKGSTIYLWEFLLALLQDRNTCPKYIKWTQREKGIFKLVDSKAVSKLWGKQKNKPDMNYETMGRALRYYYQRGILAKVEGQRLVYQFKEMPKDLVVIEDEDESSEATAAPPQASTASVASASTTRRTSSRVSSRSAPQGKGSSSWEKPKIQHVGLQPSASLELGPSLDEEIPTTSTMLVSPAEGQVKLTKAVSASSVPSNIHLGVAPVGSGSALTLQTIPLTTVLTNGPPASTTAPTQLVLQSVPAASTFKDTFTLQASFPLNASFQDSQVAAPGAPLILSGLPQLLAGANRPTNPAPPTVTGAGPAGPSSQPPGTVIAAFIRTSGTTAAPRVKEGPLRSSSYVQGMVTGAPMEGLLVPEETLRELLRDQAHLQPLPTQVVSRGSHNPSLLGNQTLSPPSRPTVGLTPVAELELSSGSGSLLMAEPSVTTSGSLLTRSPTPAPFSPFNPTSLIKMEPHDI
# Summary of the method: as §1
# ELK4 = molecular target: T9, ELK4 (Homo sapiens, UniProt P28324-2 1-405); details: protein: recombinant; tags: N-terminal GST; dsDNA, one strand shown
# T9 sequence: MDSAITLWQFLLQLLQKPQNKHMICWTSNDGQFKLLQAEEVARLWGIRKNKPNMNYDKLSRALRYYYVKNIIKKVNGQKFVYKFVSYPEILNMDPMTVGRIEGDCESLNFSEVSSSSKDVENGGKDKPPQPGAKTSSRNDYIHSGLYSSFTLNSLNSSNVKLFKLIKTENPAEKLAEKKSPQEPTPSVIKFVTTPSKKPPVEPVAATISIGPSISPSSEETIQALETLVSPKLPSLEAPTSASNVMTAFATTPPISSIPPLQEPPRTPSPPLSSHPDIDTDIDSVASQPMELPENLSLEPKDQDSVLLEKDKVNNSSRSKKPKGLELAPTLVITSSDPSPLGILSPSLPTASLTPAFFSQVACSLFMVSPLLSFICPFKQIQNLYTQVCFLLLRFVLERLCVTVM
# Summary of the method: as §1
# ETV2 = molecular target: T10, ETV2 (Homo sapiens, UniProt O00321 1-342); details: protein: recombinant; tags: N-terminal GST; dsDNA, one strand shown
# T10 sequence: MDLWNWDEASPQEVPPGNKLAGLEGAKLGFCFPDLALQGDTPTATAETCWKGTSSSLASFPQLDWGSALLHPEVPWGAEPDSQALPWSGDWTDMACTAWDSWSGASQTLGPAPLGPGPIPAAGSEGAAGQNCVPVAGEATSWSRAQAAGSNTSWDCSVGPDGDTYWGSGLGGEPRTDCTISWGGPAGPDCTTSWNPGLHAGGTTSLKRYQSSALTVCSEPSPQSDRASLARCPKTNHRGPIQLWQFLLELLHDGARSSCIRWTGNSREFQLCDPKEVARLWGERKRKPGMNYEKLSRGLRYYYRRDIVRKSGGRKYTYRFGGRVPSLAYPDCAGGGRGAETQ
# Summary of the method: as §1
# ELF3 = molecular target: T11, ELF3 (Homo sapiens, UniProt P78545 1-371); details: protein: recombinant; tags: N-terminal GST; dsDNA, one strand shown
# T11 sequence: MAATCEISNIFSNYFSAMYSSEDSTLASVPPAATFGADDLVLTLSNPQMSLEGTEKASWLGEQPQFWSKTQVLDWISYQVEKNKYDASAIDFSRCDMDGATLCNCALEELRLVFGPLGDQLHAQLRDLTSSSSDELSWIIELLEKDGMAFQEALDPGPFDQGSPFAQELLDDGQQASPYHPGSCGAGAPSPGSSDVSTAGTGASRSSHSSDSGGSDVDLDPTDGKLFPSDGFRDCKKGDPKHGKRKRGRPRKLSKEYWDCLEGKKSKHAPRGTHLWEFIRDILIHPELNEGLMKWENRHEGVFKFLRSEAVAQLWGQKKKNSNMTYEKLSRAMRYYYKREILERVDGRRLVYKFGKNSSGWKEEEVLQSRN
# Summary of the method: as §1
# CRX = CRX (Homo sapiens, UniProt O43186 1-299); details: protein: recombinant; tags: N-terminal GST; dsDNA, one strand shown
# Chain of CRX (O43186 whole entry): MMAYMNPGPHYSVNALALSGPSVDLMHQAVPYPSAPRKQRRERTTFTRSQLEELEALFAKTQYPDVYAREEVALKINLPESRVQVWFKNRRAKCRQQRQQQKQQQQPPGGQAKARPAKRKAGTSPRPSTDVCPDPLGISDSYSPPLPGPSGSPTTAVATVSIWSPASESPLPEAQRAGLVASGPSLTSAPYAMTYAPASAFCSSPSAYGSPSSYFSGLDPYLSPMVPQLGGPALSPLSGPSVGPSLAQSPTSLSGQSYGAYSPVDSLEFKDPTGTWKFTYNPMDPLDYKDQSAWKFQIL
# Summary of the method: as §1
# ETV1 = ETV1 (Homo sapiens, UniProt P50549 1-477); details: protein: recombinant; tags: N-terminal GST; dsDNA, one strand shown
# Chain of ETV1 (P50549 whole entry): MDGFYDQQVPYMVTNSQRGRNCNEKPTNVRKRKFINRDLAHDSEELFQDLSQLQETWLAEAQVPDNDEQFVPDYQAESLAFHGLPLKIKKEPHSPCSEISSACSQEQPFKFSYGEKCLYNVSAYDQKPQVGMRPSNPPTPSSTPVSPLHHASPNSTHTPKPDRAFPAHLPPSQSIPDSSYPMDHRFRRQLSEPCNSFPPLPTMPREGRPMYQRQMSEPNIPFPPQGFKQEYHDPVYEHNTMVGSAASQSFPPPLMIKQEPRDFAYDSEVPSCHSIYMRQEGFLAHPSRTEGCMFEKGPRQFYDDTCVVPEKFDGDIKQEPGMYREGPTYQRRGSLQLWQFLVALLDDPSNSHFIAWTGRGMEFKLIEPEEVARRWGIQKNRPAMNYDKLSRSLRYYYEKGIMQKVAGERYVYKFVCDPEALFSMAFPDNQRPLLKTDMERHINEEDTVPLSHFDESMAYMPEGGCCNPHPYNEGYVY
# Summary of the method: as §1
sequence,measurement,setting,value
CCAAAA,binding signal,FLI1,"1.09 fold enrichment (6-mer frequency, TF over GST control)"
same,binding signal,ELK1,"1.13 fold enrichment (6-mer frequency, TF over GST control)"
same,binding signal,GABPA,"1.16 fold enrichment (6-mer frequency, TF over GST control)"
same,binding signal,ERG,"1.12 fold enrichment (6-mer frequency, TF over GST control)"
same,binding signal,ELF1,"1.17 fold enrichment (6-mer frequency, TF over GST control)"
same,binding signal,EHF,"1.15 fold enrichment (6-mer frequency, TF over GST control)"
same,binding signal,SPI1,"1.29 fold enrichment (6-mer frequency, TF over GST control)"
same,binding signal,SPIB,"1.12 fold enrichment (6-mer frequency, TF over GST control)"
same,binding signal,ELK3,"1.13 fold enrichment (6-mer frequency, TF over GST control)"
same,binding signal,FEV,"1.2 fold enrichment (6-mer frequency, TF over GST control)"
same,binding signal,ETV5,"1.19 fold enrichment (6-mer frequency, TF over GST control)"
same,binding signal,HSF1,"1.17 fold enrichment (6-mer frequency, TF over GST control)"
same,binding signal,SPIC,"1.05 fold enrichment (6-mer frequency, TF over GST control)"
same,binding signal,ELF4,"1.19 fold enrichment (6-mer frequency, TF over GST control)"
same,binding signal,ELK4,"1.05 fold enrichment (6-mer frequency, TF over GST control)"
same,binding signal,ETV2,"1.28 fold enrichment (6-mer frequency, TF over GST control)"
same,binding signal,ELF3,"1.03 fold enrichment (6-mer frequency, TF over GST control)"
same,binding signal,CRX,"1.06 fold enrichment (6-mer frequency, TF over GST control)"
same,binding signal,ETV1,"1.18 fold enrichment (6-mer frequency, TF over GST control)"

# Source: article PMC7862700, “An all-to-all approach to the identification of sequence-specific readers for epigenetic DNA modifications on cytosine”
